Screening data: PubChem, Broad Institute
SIRT5 block: blocks human SIRT5 desuccinylation of peptide; Purified SirT5, succinyl-peptide AMC, trypsin-coupled fluorescence; inhibition, % at 15 µM; 330,000 compounds, 1.1% hits; in the data active means inhibition above about 15%
Target sequence (Q9NXA8 whole entry, looked up): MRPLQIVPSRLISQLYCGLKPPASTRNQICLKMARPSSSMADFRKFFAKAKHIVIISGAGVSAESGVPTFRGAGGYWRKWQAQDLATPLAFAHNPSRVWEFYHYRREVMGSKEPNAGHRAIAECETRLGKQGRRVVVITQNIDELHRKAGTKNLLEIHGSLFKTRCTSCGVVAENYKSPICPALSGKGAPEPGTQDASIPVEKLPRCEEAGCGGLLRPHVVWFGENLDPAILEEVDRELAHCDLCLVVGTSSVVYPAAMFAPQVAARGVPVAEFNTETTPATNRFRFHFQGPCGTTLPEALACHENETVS
ERAP1 HTS inh: inhibitors of human ERAP1 aminopeptidase | 340,000 compounds, 0.15% hits | inhibition, % at 10.7 µM | Q9NZ08 | recombinant ERAP1, Leu-AMC fluorescence, 60 min;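 active means mean replicate inhibition of at least 30%, or all replicates individually reaching that 30% level; inactive means mean below 30% and not every replicate reaching it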
CASP6 VEID inh: inhibitors of human caspase-6; inhibition, % at 12.5 µM; purified caspase-6, Z-VEID-R110 cleavage fluorescence; P55212; AID 686996; 350,000 compounds, 0.53% hits;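 active means mean inhibition across replicates at least about 35%, with every replicate also reaching that limit, limit read from the data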
Target sequence (P55212 24-179 limits assumed): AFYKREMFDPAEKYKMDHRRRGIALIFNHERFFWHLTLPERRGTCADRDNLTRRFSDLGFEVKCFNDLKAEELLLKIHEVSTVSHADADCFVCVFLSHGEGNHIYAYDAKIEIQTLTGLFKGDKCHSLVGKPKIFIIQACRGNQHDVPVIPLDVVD
Target sequence (P55212 194-293 limits assumed): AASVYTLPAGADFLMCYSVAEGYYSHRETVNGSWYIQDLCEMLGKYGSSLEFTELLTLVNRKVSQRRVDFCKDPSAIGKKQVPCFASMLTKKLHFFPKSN
FGF22 binding: FGF22 (human) thermal shift binding. 340,000 compounds, 1.5% hits. recombinant FGF22 thermal shift, SYPRO orange fluorescence; percent of sucrose octasulfate shift, DMSO zero. Q9HCT0. activity (Tm shift, normalised), % at 9.99 µM;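 active means mean Tm shift, scaled 0 neutral to 100 positive control, at about 1.3% or above, every replicate too, limit read from the data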
INS-1E GSIS act: GLuc luminescence reporter in INS-1E cells, primary screen for activators of glucose-dependent secretion of insulin; 370,000 compounds, 0.61% hits; INS-1E GLuc reporter insulin secretion, 2-3 h; activation, % at 16.6 µM;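 active means lowest replicate activation of at least 40%, so every replicate reaches that level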
Of the large screens only hits and unclear results are named; the others gave an inactive call. Only some compounds are listed: those with a hit (about 3.3% of all), similar ones and a draw of the others.

O=C(COc1ccc(S(=O)(=O)NC2CCCCC2)cc1Cl)NCc1ccc2c(c1)OCO2	CASP6 VEID inh 40
O=C(O)CCCCn1c(SCc2cc(=O)n3cc(Cl)ccc3n2)nc2ccsc2c1=O	none
CCN1C(=O)Nc2cccc3cccc1c23	none
Cc1ccc(-c2cnc3c(c2)C(=O)N([C@H](C)CO)C[C@H](C)[C@H](CN(C)C(=O)c2ccccc2)O3)cc1	none
COc1ccc2c3c(n(C)c2c1)[C@@H](CO)NCC31CN(S(=O)(=O)c2cccc(F)c2)C1	none (no result: SIRT5 block, ERAP1 HTS inh, CASP6 VEID inh, FGF22 binding)
Cc1ccc(-n2c(C)cc(/C=N/Nc3ccc([N+](=O)[O-])cn3)c2C)cc1	none (no result: SIRT5 block, ERAP1 HTS inh, CASP6 VEID inh, FGF22 binding)
Nc1ncnc2c(C3OC(CO)C(O)C3O)scc12 (stereo unspecified)	FGF22 binding 43 (no result: SIRT5 block)
COc1ccc(-c2cccc(C3CC=CC4C3C(=O)N(Cc3ccccc3)C4c3ccc(C(F)(F)F)cc3)c2)cc1 (stereo unspecified)	SIRT5 block 18.6
Cc1[nH][nH]c(=O)c1C(c1cc([N+](=O)[O-])ccc1O)c1c(C)[nH][nH]c1=O	SIRT5 block 26
Cc1ccc(NC(=S)N(Cc2ccc(Br)cc2)Cc2ccc(C(=O)O)cc2)cc1C	FGF22 binding 43.0
COc1ccc2c3c([nH]c2c1)[C@H](CO)N(Cc1cccc(F)c1)CC31CN(Cc2ccccn2)C1	none
CCCN1[C@@H]2Cn3c(ccc(-c4cccnc4)c3=O)[C@H]1[C@@H](C(=O)NCCc1cn(C)cn1)[C@@H]2CO	ERAP1 HTS inh 31
COc1ccc(S(=O)(=O)N(C)C[C@H]2OCCCC[C@H](C)Oc3ccc(NS(=O)(=O)c4ccc(C)cc4)cc3C(=O)N([C@@H](C)CO)C[C@@H]2C)cc1	SIRT5 block 22
COc1ccccc1NC(=O)N1CCN(c2cccc(C(F)(F)F)c2)CC1	SIRT5 block 18.3 (no result: FGF22 binding)
COc1ccc(CNC(=O)CCS(=O)(=O)Cc2ccc(C)cc2)c(OC)c1	none
C=CCn1c(O)c(N=NC(=O)CNC(=O)c2ccco2)c2ccccc21	INS-1E GSIS act 41.7
CCOCCCn1c(=NC(=O)c2ccco2)c(C(=O)OCC)cc2c(=O)n3cccc(C)c3nc21	ERAP1 HTS inh 60.1 (no result: INS-1E GSIS act)
CC(C)NC(=O)N(C)C[C@@H]1OCCCC[C@@H](C)Oc2ccc(NS(=O)(=O)c3ccc(F)cc3)cc2C(=O)N([C@H](C)CO)C[C@H]1C	none
CNC[C@@H](Cc1ccccc1)NC[C@@H](CC1CCCCC1)NCCCc1ccccc1	INS-1E GSIS act 89
O=C(CSc1nc2ccccc2c(=O)n1Cc1ccccc1)NCc1ccco1	INS-1E GSIS act 81.0 (no result: SIRT5 block, ERAP1 HTS inh, CASP6 VEID inh, FGF22 binding)
O=C(Nc1ccc(F)cc1)c1nc[nH]c1C(=O)O	none
Cc1cc(C)nc(/N=C(\N)Nc2ccc(S(=O)(=O)O)cc2)n1	none
[N-]=[N+]=NCc1ccccc1C[C@@]1(C(=O)NCC(O)CO)N=C(c2ccc(OCCCO)cc2)O[C@@H]1c1ccccc1 (stereo partly specified)	none (no result: INS-1E GSIS act)
CN(C)c1ccc(N=Nc2nc3ccccc3n2C)cc1	none
C[C@@H]1CN([C@H](C)CO)C(=O)c2cc(Br)cnc2O[C@H]1CN(C)C(=O)c1ccccc1F	none
Cc1ccc(S(=O)(=O)N2C[C@@H](O)COC[C@H]3O[C@H](CC(=O)NCCN4CCCCC4)CC[C@@H]32)cc1	none
O=C([C@H]1[C@H](CO)[C@H]2Cn3c(cccc3=O)[C@H]2N1Cc1cc(F)ccc1F)N1CCOCC1	CASP6 VEID inh 36.6
Oc1ccc(N=Nc2c(O)ccc3ccccc23)cc1	none (no result: FGF22 binding)
CCOC(=O)C1(Cc2ccccc2)CCN(Cc2cccc(OC)c2O)CC1	none
CCCN1C[C@@H](C)[C@H](OC)CN(C)C(=O)c2ccc(NC(=O)C3CCC3)cc2OC[C@@H]1C	none
O=C(Nc1ccc2c(c1)[C@@H]1C[C@H](CC(=O)N3CCOCC3)O[C@@H](CO)[C@@H]1O2)Nc1ccccc1F	none
CCCc1nc2sc3c(SCC(=O)NCc4ccco4)ncnc3c2c2c1CCC2	INS-1E GSIS act 61 (no result: SIRT5 block, ERAP1 HTS inh, CASP6 VEID inh, FGF22 binding)
COc1ccc(S(=O)(=O)N(C)C[C@@H]2OCCCC[C@H](C)Oc3ccc(NS(=O)(=O)c4ccc(C)cc4)cc3C(=O)N([C@H](C)CO)C[C@@H]2C)cc1	SIRT5 block 24
O=C(c1ccccc1)N(CCCl)C(=O)N(CCCl)C(=O)c1ccccc1	none (no result: CASP6 VEID inh)
O=C(NCCCn1ccnc1)c1ccc(NS(=O)(=O)c2ccc(Cl)c(Cl)c2)cc1	SIRT5 block 20
Cn1c(=O)[nH]c(=O)c2c1nc(NC1CCCC1)n2Cc1ccccc1	INS-1E GSIS act 45.7
CCCC#Cc1ccc2c(c1)O[C@@H](CN(C)C)[C@H](C)CN([C@@H](C)CO)S2(=O)=O	none
CC#CC[N+](C)(C)CCCCCCCCCCCC	ERAP1 HTS inh 42
Cc1ccc(S(=O)(=O)Nc2ccc3c(c2)C(=O)N([C@@H](C)CO)C[C@H](C)[C@@H](CN(C)Cc2ccc(C(F)(F)F)cc2)OCCCC[C@@H](C)O3)cc1	SIRT5 block 17
Cn1cnc(S(=O)(=O)N[C@@H]2CC[C@@H](CC(=O)Nc3ccccc3)O[C@H]2CO)c1	none
COc1ccc(C(=O)Nc2ccc(OC)c(OC)c2)cc1	none (no result: SIRT5 block, ERAP1 HTS inh, CASP6 VEID inh, FGF22 binding)
CCCN1[C@@H]2Cn3c(ccc(-c4ccccc4)c3=O)[C@H]1[C@@H](C(=O)NCCc1cn(C)cn1)[C@@H]2CO	none
COC(=O)c1ccccc1NC(=O)CNc1cc(OC)c(OC)cc1C	none
CNc1ccc(Br)cc1C(O)c1ccccc1 (stereo unspecified)	SIRT5 block 37
COc1ccc(Cl)cc1NC(=S)NNC(=O)c1cccnc1	FGF22 binding 43
Cc1ccnc(NS(=O)(=O)c2ccc(NC(=O)/C=C/c3cccs3)cc2)n1	FGF22 binding 43.6
CCCc1cn(CC[C@H]2CC[C@H](NC(=O)C3CCC3)[C@H](CO)O2)nn1	none
O=C(NNC(=O)c1ccccc1Br)c1ccc2nc[nH]c2c1	CASP6 VEID inh 47
O=C(N[C@H]1C=C[C@@H](CC(=O)N2CCCCC2)O[C@@H]1CO)c1ccccn1	none
Cc1cccc(N2CCN(C(=O)CCS(=O)(=O)c3ccc(Br)cc3)CC2C)c1 (stereo unspecified)	CASP6 VEID inh 67
Cc1ccc(/C=C2\SC(=O)N(CCC(=O)N3CCN(C)CC3)C2=O)cc1	INS-1E GSIS act 50.0
N#Cc1ccc(OCC(=O)N/N=C(\CCC(=O)O)c2cccs2)cc1	FGF22 binding 43.4
CCOC(=O)N/N=C(\CCC(=O)O)c1cccs1	none
CCC(=O)NC(c1cccs1)c1cc([N+](=O)[O-])c2cccnc2c1O (stereo unspecified)	SIRT5 block 24
C[C@@H]1CCCCO[C@H](CN(C)Cc2ccc(C(F)(F)F)cc2)[C@H](C)CN([C@@H](C)CO)C(=O)c2cc(NS(=O)(=O)c3ccccc3)ccc2O1	none (no result: FGF22 binding)
O=C(C[n+]1ccccc1)N1CCCc2ccccc21	none (no result: SIRT5 block)
